This is an account of results in ChEMBL document CHEMBL3988442, “University of Dundee, Small-Polar-MMV Screening Library” (2021).

Design in all cases: scale not given: direction of the effect not stated beside the values
Assay [1] concerns the target Protein translocase subunit SecA (Escherichia coli (strain K12)) (UniProt P10408). Put plainly: Assay to Identify E. coli SecA ATPase Inhibitors. In kind it is functional. The note with it: 30 µM.
For assay [2], the target named is T1, Ubiquitin-activating enzyme e1, putative (Leishmania donovani (strain BPK282A1)) (UniProt E9BSI1).
T1 sequence (whole entry): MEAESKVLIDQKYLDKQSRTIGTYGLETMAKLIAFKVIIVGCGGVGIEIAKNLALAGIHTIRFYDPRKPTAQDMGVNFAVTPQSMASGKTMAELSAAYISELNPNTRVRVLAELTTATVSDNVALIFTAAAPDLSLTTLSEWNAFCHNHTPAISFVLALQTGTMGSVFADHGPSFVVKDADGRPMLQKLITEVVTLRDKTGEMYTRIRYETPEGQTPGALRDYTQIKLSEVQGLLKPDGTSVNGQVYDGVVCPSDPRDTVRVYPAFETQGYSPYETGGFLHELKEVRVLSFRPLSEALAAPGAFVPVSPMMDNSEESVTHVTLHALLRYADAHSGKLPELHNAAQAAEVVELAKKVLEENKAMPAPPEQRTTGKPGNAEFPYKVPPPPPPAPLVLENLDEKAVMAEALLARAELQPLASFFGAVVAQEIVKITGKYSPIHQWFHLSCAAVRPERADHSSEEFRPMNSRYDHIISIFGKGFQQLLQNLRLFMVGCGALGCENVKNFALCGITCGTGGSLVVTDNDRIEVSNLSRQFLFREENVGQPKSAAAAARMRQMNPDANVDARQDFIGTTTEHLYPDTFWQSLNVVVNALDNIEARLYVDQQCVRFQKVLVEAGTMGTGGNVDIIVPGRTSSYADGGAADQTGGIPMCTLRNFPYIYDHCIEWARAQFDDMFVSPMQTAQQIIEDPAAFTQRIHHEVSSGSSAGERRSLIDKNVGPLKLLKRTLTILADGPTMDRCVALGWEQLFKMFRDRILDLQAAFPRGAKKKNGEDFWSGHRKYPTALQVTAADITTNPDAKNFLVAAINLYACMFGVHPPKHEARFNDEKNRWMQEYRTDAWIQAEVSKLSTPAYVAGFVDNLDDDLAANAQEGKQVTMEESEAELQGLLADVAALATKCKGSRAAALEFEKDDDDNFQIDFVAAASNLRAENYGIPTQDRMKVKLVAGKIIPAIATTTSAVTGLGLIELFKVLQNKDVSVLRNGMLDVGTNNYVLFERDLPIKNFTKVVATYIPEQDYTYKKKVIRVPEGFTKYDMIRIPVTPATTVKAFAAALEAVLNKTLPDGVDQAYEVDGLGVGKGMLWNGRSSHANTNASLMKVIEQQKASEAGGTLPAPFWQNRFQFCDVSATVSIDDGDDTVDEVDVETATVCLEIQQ
Briefly: Leishmania donovani Ubiquitin Activating Enzyme (LdE1). Format: functional. Conditions: 30 µM.

The target of assay [3] is AMP-activated protein kinase, AMPK (Homo sapiens) (UniProt P54646+O43741+P54619+Q9UGJ0+Q9Y478+Q13131+Q9UGI9). Put plainly: AMP-dependent Kinase enzyme assay. An in vitro enzyme assay that detects ADP turnover that is directly proportional to AMPK activity. This uses naive AMPK that is activated during the assay with MK-8722. The note with it: 30 µM. Format: functional.

Assay [4] addresses Sialic acid-binding Ig-like lectin 9 (Homo sapiens) (UniProt Q9Y336). Put plainly: Hs-Siglec9 ALPHAscreen SOP 20170721. The note with it: 10 µM. For orientation: Alpha assays give light when donor and acceptor beads are brought close together.
The next assay relates to Trypanosoma cruzi. Briefly: Trypanosoma cruzi phosphomannomutase and mannose-1-phosphate guanylyltransferase assay. Conditions: 10 µM. In kind it is functional.
The target in assay [5] is T2, Arginase-2, mitochondrial (Homo sapiens) (UniProt P78540).
T2 sequence (whole entry): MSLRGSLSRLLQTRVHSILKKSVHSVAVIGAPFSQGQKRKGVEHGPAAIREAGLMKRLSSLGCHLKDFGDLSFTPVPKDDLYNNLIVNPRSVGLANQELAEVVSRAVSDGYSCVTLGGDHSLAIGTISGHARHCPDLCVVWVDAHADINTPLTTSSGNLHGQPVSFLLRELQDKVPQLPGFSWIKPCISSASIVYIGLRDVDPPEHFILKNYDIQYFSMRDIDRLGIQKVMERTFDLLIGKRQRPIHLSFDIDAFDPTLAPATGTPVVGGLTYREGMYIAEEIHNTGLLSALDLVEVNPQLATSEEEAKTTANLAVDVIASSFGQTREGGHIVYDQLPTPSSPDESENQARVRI
Put plainly: in vitro enzyme assay to detect the production of urea directly proportional to the activity of Arginase II. Note: in the data most compounds retested in dose-response had high values. In kind it is functional. The note with it: 33.3 µM.

The target in assay [6] is T3, Proteasome subunit beta (Trypanosoma cruzi) (UniProt O96673).
T3 sequence (whole entry): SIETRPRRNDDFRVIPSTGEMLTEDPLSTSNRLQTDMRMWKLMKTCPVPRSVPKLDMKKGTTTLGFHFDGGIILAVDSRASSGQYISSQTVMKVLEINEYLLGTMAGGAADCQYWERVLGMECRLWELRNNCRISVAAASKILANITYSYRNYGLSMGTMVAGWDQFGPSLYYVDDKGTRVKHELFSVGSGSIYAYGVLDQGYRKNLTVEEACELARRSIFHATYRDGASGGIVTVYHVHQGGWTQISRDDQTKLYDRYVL
Briefly: Trypanosoma cruzi proteasome chymotrypsin-like activity (TcProtChymo) assay. Note: in the data most compounds retested in dose-response had high values. Format: functional. Conditions: 9.37 µM.

The species named for a further assay is Homo sapiens. Briefly: To identify inhibition of the IFN signalling (Jak-Stat) pathway via expression of an eGFP reporter gene under the control of an IFN-stimulated response element (ISRE) containing MxA promoter. In kind it is functional. The note with it: 30 µM. For orientation: In a reporter assay the amount or activity of a reporter protein is the signal.

Assay [7] addresses T4, Tyrosyl-tRNA synthetase, putative (Trypanosoma cruzi (strain CL Brener)) (UniProt Q4DSP6).
T4 sequence (whole entry): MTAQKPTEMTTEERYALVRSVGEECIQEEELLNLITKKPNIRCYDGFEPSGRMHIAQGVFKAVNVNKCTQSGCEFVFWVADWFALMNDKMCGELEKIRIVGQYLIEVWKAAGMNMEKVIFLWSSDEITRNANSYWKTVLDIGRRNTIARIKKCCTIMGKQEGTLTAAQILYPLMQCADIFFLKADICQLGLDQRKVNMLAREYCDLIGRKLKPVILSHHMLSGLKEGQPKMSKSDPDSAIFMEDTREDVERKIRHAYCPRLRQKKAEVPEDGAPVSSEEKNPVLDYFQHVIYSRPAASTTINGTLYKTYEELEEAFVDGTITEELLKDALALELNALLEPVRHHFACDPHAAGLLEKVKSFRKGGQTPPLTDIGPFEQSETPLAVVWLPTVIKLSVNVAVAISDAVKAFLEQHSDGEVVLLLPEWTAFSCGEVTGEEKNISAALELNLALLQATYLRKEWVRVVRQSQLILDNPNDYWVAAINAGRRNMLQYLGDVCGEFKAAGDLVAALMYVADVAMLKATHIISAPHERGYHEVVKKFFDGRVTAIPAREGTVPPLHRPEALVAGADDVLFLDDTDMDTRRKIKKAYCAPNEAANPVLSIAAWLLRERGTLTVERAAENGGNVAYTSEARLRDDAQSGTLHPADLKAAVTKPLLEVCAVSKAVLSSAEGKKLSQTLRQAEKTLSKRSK
Briefly: Trypanosoma cruzi tyrosyl tRNA synthetase (TcYRS) _High Tyrosine SOP. Note: in the data most compounds retested in dose-response had high values. Format: functional. The note with it: 30 µM.

Assay [8] addresses T4, Tyrosyl-tRNA synthetase, putative (Trypanosoma cruzi (strain CL Brener)). Put plainly: Trypanosoma cruzi tyrosyl tRNA synthetase (TcYRS) SOP. Format: functional. The note with it: 30 µM.
In assay [9] the target is Chromo domain-containing protein 1 (Saccharomyces cerevisiae (strain ATCC 204508 / S288c) (Baker's yeast)) (UniProt P32657). Briefly: ScCHD-1 Enzyme Inhibition Assay. Note: in the data most compounds retested in dose-response had high values. Format: functional. The note with it: 30 µM.
Chain of Chromo domain-containing protein 1 (Saccharomyces cerevisiae (strain ATCC 204508 / S288c) (Baker's yeast)) (P32657 whole entry, the tested form may be a part): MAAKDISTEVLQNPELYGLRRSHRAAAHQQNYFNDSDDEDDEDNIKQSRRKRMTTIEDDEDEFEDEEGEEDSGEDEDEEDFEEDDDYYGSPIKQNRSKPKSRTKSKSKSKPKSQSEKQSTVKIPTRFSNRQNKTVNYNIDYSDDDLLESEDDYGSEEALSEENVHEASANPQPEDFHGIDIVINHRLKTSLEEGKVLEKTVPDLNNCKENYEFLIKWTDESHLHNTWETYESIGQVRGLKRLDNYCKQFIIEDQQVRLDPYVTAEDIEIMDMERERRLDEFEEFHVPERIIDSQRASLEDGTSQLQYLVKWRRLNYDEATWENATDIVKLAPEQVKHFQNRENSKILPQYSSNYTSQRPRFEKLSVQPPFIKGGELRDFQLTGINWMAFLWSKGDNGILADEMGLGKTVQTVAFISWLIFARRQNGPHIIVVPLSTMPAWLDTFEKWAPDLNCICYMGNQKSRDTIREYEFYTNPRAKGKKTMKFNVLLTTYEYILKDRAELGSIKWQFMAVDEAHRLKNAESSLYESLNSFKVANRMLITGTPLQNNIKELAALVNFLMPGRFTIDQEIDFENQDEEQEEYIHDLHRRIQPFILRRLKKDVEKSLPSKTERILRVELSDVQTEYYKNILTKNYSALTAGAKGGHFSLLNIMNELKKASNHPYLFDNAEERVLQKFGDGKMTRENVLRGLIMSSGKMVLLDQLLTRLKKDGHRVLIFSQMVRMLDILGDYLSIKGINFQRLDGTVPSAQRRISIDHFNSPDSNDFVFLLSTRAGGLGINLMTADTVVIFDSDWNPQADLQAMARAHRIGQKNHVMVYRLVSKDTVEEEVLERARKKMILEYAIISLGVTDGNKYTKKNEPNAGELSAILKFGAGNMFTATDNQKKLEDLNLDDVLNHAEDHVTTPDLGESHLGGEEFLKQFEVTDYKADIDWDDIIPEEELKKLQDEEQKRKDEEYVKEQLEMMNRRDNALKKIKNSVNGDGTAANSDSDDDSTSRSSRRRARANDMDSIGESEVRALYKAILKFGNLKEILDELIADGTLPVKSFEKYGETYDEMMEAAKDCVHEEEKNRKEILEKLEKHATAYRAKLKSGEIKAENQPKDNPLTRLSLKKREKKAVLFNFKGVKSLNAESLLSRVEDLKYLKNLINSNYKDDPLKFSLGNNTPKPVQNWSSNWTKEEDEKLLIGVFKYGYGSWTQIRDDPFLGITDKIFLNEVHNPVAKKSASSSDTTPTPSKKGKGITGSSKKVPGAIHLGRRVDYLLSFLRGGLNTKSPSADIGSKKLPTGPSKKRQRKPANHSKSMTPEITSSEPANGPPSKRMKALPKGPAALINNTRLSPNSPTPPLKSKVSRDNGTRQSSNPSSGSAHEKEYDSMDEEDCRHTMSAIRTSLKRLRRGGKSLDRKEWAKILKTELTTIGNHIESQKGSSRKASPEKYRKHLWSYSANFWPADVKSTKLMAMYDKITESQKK

For some assays here: Measured potencies and affinities stand elsewhere.

Chain of Protein translocase subunit SecA (Escherichia coli (strain K12)) (P10408 whole entry): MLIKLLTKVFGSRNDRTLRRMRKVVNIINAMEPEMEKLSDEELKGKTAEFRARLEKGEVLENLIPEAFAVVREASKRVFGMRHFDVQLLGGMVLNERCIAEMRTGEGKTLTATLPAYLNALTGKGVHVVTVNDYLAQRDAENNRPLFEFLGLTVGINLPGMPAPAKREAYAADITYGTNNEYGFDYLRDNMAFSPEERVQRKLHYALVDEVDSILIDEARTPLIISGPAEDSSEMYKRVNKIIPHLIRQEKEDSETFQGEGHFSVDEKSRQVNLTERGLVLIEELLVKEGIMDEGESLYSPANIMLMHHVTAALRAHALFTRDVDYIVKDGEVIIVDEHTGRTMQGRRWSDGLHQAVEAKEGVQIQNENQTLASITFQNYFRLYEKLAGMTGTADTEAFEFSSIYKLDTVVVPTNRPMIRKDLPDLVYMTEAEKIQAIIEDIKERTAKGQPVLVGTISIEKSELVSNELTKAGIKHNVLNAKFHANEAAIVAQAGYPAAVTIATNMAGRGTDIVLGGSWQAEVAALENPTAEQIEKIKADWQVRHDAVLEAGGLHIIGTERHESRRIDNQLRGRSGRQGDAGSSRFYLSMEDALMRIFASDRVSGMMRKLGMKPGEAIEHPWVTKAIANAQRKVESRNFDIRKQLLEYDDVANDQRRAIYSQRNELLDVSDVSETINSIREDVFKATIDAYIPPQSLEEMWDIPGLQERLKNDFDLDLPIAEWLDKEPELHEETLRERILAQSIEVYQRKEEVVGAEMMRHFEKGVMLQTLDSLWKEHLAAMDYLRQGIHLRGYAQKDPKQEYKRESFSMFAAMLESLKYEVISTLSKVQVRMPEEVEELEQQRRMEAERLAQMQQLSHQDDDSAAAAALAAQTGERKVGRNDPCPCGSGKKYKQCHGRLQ
Chain of Sialic acid-binding Ig-like lectin 9 (Homo sapiens) (Q9Y336 whole entry): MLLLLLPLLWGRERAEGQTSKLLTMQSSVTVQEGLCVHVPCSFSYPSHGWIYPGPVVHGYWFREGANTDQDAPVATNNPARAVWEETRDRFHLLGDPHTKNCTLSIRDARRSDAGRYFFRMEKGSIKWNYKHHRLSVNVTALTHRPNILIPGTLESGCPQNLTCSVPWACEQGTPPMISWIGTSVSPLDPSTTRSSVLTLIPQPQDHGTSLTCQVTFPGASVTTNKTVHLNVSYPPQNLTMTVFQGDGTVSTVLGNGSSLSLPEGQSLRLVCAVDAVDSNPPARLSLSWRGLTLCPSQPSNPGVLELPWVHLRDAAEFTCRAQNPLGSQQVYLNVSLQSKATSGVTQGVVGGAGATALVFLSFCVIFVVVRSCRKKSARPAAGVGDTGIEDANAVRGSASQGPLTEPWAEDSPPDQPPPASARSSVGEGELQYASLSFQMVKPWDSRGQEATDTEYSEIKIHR

Take `COc1ccc(OCC(=O)NC(C)c2ccccc2)c(C(=O)O)c1` (stereo not given): the Percent Effect is -7.92% in assay [1]; 0% in assay [2]; -0.906% in assay [3]; 3.42% in assay [4]; -4.4% in the assay with Trypanosoma cruzi; -0.744% in assay [5]. In addition, the Percent Effect in assay [6] was 6.78%; in the assay filed under Homo sapiens, -2.11%; in assay [7] it was -1.07%; in assay [8], -1.24%; in [9], -2.92%.
As to `CCc1noc(C(C)N(C)CC(=O)Nc2cccc(C)n2)n1` (stereo not given), the Percent Effect in [1] is 0.372%; in [2], 0%; in assay [3], 5.73%; in assay [4], 0.963%; in the assay on Trypanosoma cruzi it was -0.979%; in assay [5], 0.909%. The Percent Effect in assay [6] was 7.28%; in the assay filed under Homo sapiens, 0.0607%; in [7], -1.07%; in [8] it was 0%; in assay [9], 2.92%.
As for `CCOCC1CN(C(=O)c2cscn2)Cc2nnn(CC3CC3)c21` (stereo not given), the Percent Effect was -0.829% in assay [1]; 10.8% in assay [2]; 1.84% in [3]; -5.91% in [4]; 0.88% in the assay with Trypanosoma cruzi; 4.14% in assay [5]. Besides, the Percent Effect in [6] is 18.4%; in the assay filed under Homo sapiens, -1.13%; in assay [7], 2.16%; in assay [8], 7.69%; in assay [9], -1.63%.
Consider `CCc1ccc(CN2CCC3(CC2)CC(N2CCN(C)CC2)CO3)cc1` (stereo not given), for which the Percent Effect is -9.52% in assay [1]; 0% in assay [2]; 7.52% in assay [3]; 5.26% in assay [4]; -0.293% in the assay with Trypanosoma cruzi; -2.23% in assay [5]. Besides, the Percent Effect in assay [6] is 11.6%; in the assay filed under Homo sapiens it was -0.446%; in assay [7], 4.32%; in assay [8], 5.13%; in [9], 14%.
For `CN(C)S(=O)(=O)c1ccc(CN2CCCC2c2ccc[nH]2)o1` (stereo not given), the Percent Effect in assay [1] was -6.1%; in assay [2], -13.2%; in assay [3], -1.76%; in assay [4] it was -2.17%; in the assay with Trypanosoma cruzi, -2.52%; in assay [5], -0.719%. In addition, the Percent Effect in assay [6] is -2.79%; in the assay filed under Homo sapiens, -1.99%; in [7], 4.43%; in assay [8], -6.17%; in [9] it was 5.79%.
In the case of `CC(C)CN1C[C@H]2CCN(c3ncccn3)CC[C@H]2S1(=O)=O`, the Percent Effect in [1] is -1.59%; in [2], 20.8%; in assay [3] it was -1.01%; in assay [4], 12.2%; in the assay with Trypanosoma cruzi, 6.39%; in assay [5], -15.2%. For the same molecule, the Percent Effect is 15% in [6]; -0.732% in the assay filed under Homo sapiens; 6.45% in [7]; 13.6% in [8]; 118% in assay [9].
In the case of `COc1ccccc1OCc1cc(C(=O)N2C[C@H](O)[C@@H](N(C)C)C2)n[nH]1`, the Percent Effect is -3.86% in assay [1]; 6.94% in assay [2]; 0.606% in [3]; -3.31% in [4]; -1.46% in the assay on Trypanosoma cruzi; 0.442% in [5]. The Percent Effect in [6] was 11.9%; in the assay listed under Homo sapiens, 9.72%; in assay [7], 2.1%; in assay [8] it was 2.56%; in assay [9], -2.07%.
As for `CC(=O)N1CCCN(C(=O)c2oc(Br)cc2C)CC1`, the Percent Effect in [1] was -0.989%; in assay [2], 10.8%; in [3], -1.11%; in assay [4], 15.2%; in the assay on Trypanosoma cruzi, 2.12%; in assay [5], 6.19%. For the same molecule, the Percent Effect is 21.4% in assay [6]; 4.33% in the assay filed under Homo sapiens; 2.65% in assay [7]; 17.1% in [8]; -7.7% in assay [9].
As for `CC1CCN(c2ncc3c(n2)CN(c2ccc4c(c2)OCO4)C3=O)CC1`, the Percent Effect in assay [1] was -4.8%; in assay [2] it was 7.79%; in assay [3], -3.15%; in [4] it was 7.77%; in the assay on Trypanosoma cruzi, 0.492%; in assay [5], -9.65%. In addition, the Percent Effect in [6] was 14.1%; in the assay filed under Homo sapiens, -2.83%; in assay [7] it was 5.38%; in assay [8] it was 11.1%; in assay [9], 1.03%.
For the molecule `CC(C)Oc1cccc(C(=O)C2CCCN(C(=O)c3ncn[nH]3)C2)c1` (stereo not given), the Percent Effect is -0.804% in [1]; -2.7% in assay [2]; -3.49% in assay [3]; 0.785% in assay [4]; 7.92% with Trypanosoma cruzi; -1.91% in [5]. In addition, the Percent Effect in [6] was 21.6%; in the assay listed under Homo sapiens, 3.35%; in assay [7], 6.88%; in assay [8], 12.2%; in assay [9], -3.93%.
